# Counter-ions that a name gives are not always drawn. ± gives the standard deviation of the averaged measurements.
# Tested on: E. coli TESEC Mtb DapB
# Test: growth (OD600 after 10 h); higher = more growth (less inhibition)
# Conditions: arabinose induction (level): High; compound 0.1 mM; raw OD600 reference: median of DMSO wells […], cell-free background 0.041
# Procedure: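 TESEC E. coli strains in which the native enzyme is deleted and replaced by arabinose-inducible Mtb Asd, DapB, CysH or TrpD, each grown in its selective medium. Strains were screened against the Prestwick library at 0.1 mM and 1% DMSO in 384-well format at low and high arabinose induction. Growth is read as OD600 after 10 h in triplicate.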
row,SMILES,growth
1,N=c1nc(N2CCCCC2)cc(N)n1O [Minoxidil],0.18 ± 0.0054
2,CC(=O)NC[C@H]1CN(c2ccc(N3CCOCC3)c(F)c2)C(=O)O1 [Linezolid],0.0899 ± 0.0032
3,"CC(O)(P(=O)(O)O)P(=O)(O)O [Etidronic acid, disodium salt]",0.216 ± 0.003
4,COc1ccc2cc([C@@H](C)C(=O)O)ccc2c1 [(R) -Naproxen sodium salt],0.196 ± 0.014
5,NC1CCN(c2nc3c(cc2F)c(=O)c(C(=O)O)cn3-c2ccc(F)cc2F)C1 (centres undefined) [Tosufloxacin hydrochloride],0.05407 ± 0.0005
6,O=C(NCCNCC(O)COc1ccc(O)cc1)N1CCOCC1 (centres undefined) [Xamoterol hemifumarate],0.21 ± 0.0088
7,Cc1cc2cc3c(C)cc(=O)oc3c(C)c2o1 [Trioxsalen],0.231 ± 0.032
8,CCCCC(=O)O[C@H]1CC[C@H]2[C@@H]3CCc4cc(O)ccc4[C@H]3CC[C@]12C [Estradiol Valerate],0.193 ± 0.0052
9,CCCc1ncc(C[n+]2ccccc2C)c(N)n1 [Amprolium hydrochloride],0.187 ± 0.0079
10,COC1=C(OC)C(=O)C(CCCCCCCCCCO)=C(C)C1=O [Idebenone],0.0884 ± 0.057
11,CC(N/C(=N\C#N)Nc1ccncc1)C(C)(C)C (centres undefined) [Pinacidil],0.19 ± 0.012
12,C[C@H]1C[C@H]2[C@@H]3CCC4=CC(=O)C=C[C@]4(C)[C@@]3(F)[C@@H](O)C[C@]2(C)[C@@]1(O)C(=O)CO [Betamethasone],0.198 ± 0.033
13,Fc1ccc(C(c2ccc(F)cc2)N2CCN(C/C=C/c3ccccc3)CC2)cc1 [Flunarizine dihydrochloride],0.0896 ± 0.0018
14,CCC(NC(C)C)C(O)c1ccc(O)c(O)c1 (centres undefined) [Isoetharine mesylate salt],0.187 ± 0.0097
15,C[C@H]1O[C@@H](O[C@H]2[C@@H](O)C[C@H](O[C@H]3[C@@H](O)C[C@H](O[C@H]4CC[C@@]5(C)[C@H](CC[C@@H]6[C@@H]5C[C@@H](O)[C@]5(C)[C@@H](C7=CC(=O)OC7)CC[C@]65O)C4)O[C@@H]3C)O[C@@H]2C)C[C@H](O)[C@@H]1O [Digoxin],0.196 ± 0.016
16,CC(C)(O/N=C(\C(=O)N[C@@H]1C(=O)N2C(C(=O)[O-])=C(C[n+]3ccccc3)CS[C@H]12)c1csc(N)n1)C(=O)O [Ceftazidime pentahydrate],0.167 ± 0.072
17,Cc1cccc(C)c1NC(=O)C(C)N (centres undefined) [Tocainide hydrochloride],0.232 ± 0.038

row,SMILES,growth
1,CCCCNc1cc(C(=O)O)cc(S(N)(=O)=O)c1Oc1ccccc1 [Bumetanide],0.209 ± 0.027
2,CCCSc1ccc2[nH]c(NC(=O)OC)nc2c1 [Albendazole],0.205 ± 0.0098
3,O=c1[nH]cc(F)c(=O)[nH]1 [5-fluorouracil],0.151 ± 0.011
4,CCN(CC)CCOC(=O)C(c1ccccc1)c1ccccc1 [Adiphenine hydrochloride],0.165 ± 0.0095
5,CCCCc1cc2ccccc2c(OCCN(C)C)n1 [Dimethisoquin hydrochloride],0.167 ± 0.014
6,Nc1ccc(S(=O)(=O)Nc2nccs2)cc1 [Sulfathiazole],0.197 ± 0.012
7,Nc1c2c(nc3ccccc13)CCCC2 [Tacrine hydrochloride],0.222 ± 0.024
8,O=C(O)c1cc(/N=N/c2ccc(S(=O)(=O)Nc3ccccn3)cc2)ccc1O [Sulfasalazine],0.207 ± 0.018
9,Oc1c(Cl)cc(Cl)c(Cl)c1Cc1c(O)c(Cl)cc(Cl)c1Cl [Hexachlorophene],0.0536 ± 0.0015
10,CC(C)(C)NC(=O)[C@@H]1C[C@@H]2CCCC[C@@H]2CN1C[C@@H](O)[C@H](Cc1ccccc1)NC(=O)[C@H](CC(N)=O)NC(=O)c1ccc2ccccc2n1 [Saquinavir mesylate],0.05287 ± 0.00045
11,CN1CCN(C2=Nc3cc(Cl)ccc3Nc3ccccc32)CC1 [Clozapine],0.17 ± 0.0049
12,COc1ccc(C2CNC(=O)C2)cc1OC1CCCC1 (centres undefined) [Rolipram],0.211 ± 0.0056
13,C[C@H](Cc1cc2c(c(C(N)=O)c1)N(CCCO)CC2)NCCOc1ccccc1OCC(F)(F)F [Silodosin],0.201 ± 0.02
14,COCCCOc1ccnc(C[S+]([O-])c2nc3ccccc3[nH]2)c1C (centres undefined) [Rabeprazole Sodium salt],0.176 ± 0.021
15,O=C(O)c1cccnc1Nc1cccc(C(F)(F)F)c1 [Niflumic acid],0.172 ± 0.0053
16,C[C@]12CC[C@@H]3c4ccc(O)cc4C[C@@H](CCCCCCCCC[S+]([O-])CCCC(F)(F)C(F)(F)F)[C@H]3[C@@H]1CC[C@@H]2O (some centres undefined) [Fulvestrant],0.212 ± 0.0092
17,CC(C)(C)NCC(O)COc1cccc2c1CC(O)C(O)C2 (centres undefined) [Nadolol],0.201 ± 0.02

# — the supplement of paper PMC9262897, “Low-cost anti-mycobacterial drug discovery using engineered E. coli” (Nature Communications, 2022)
